Assay results: PubChem BioAssay (NCI)
This is part of a sample that, as a whole, favours compounds with a hit. Of some 83,000 tested, about 20% had one in any assay.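 48-hour exposure, single concentration, 96-well plates; percent growth endpoint where 0 means no net growth. Active: below 10.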 Values without a mark were called inactive. Calls of active or inactive are those of the source.

Legend:
Experiment in all cases: NCI-60 one-dose screen, 48 h (100 = growth as untreated, 0 = no growth, -100 = all killed)
Details in all cases: 10 µM unless noted
DU-145 prostate = system: DU-145 prostate
K-562 leukemia = system: K-562 leukemia
MALME-3M melanoma = system: MALME-3M melanoma
MDA-MB-231 breast = system: MDA-MB-231 breast
RXF 393 renal = system: RXF 393 renal
SF-268 CNS = system: SF-268 CNS
SF-295 CNS = system: SF-295 CNS
SF-539 CNS = system: SF-539 CNS
UACC-257 melanoma = system: UACC-257 melanoma
M14 melanoma = system: M14 melanoma
HCT-15 colon = system: HCT-15 colon
HT29 colon = system: HT29 colon
SNB-75 CNS = system: SNB-75 CNS
SNB-19 CNS = system: SNB-19 CNS
U251 CNS = system: U251 CNS
PC-3 prostate = system: PC-3 prostate
SK-MEL-5 melanoma = system: SK-MEL-5 melanoma
UACC-62 melanoma = system: UACC-62 melanoma
LOX IMVI melanoma = system: LOX IMVI melanoma
SK-MEL-28 melanoma = system: SK-MEL-28 melanoma

| SMILES | growth (DU-145 prostate) | growth (K-562 leukemia) | growth (MALME-3M melanoma) [%] | growth (MDA-MB-231 breast) | growth (RXF 393 renal) | growth (SF-268 CNS) | growth (SF-295 CNS) | growth (SF-539 CNS) | growth (UACC-257 melanoma) [%] | growth (M14 melanoma) | growth (HCT-15 colon) | growth (HT29 colon) | growth (SNB-75 CNS) | growth (SNB-19 CNS) | growth (U251 CNS) | growth (PC-3 prostate) | growth (SK-MEL-5 melanoma) | growth (UACC-62 melanoma) [%] | growth (LOX IMVI melanoma) | growth (SK-MEL-28 melanoma) [%] |
| --- | --- | --- | --- | --- | --- | --- | --- | --- | --- | --- | --- | --- | --- | --- | --- | --- | --- | --- | --- | --- |
| O=[N+]([O-])c1ccc(-c2cc(-c3ccc(Nc4nc(Nc5ccc(Cl)cc5)nc(Nc5ccc(Cl)cc5)n4)cc3)no2)cc1 | 87.7% | 65.6% | 96.3 | 73.5% | 71.7% | 96.1% | 563% | 95.4% | 105 | 102% | 89.9% | 16.5% | 16.9% | 98.2% | 91.9% | 74.1% | 79.5% | 95.7 | 84.4% | 40.5 |
| COc1ccc(-c2[nH]c(=S)n(C(CC3(C)NCC(=O)N3n3c(-c4ccccc4)cc(C)nc3=S)c3ccc(OC)cc3)c(=O)c2Br)cc1 (stereo not given) | 66.6% | 14.8% | 90.2 | 79.9% | 65.5% | 75.6% | 61.9% | 58.4% | 88.9 | 70.9% | 39.9% | 40.6% | 3.88% (active) | 55.6% | 55.8% | 66% | 79.5% | 50.6 | 41.3% | 83.6 |
| O=[N+]([O-])c1ccc(OCCO)cc1 | 107% | 78.8% | 107 | 114% | 105% | 100% | 105% | 108% | 104 | 109% | 101% | 108% | 103% | 101% | 104% | 87.2% | 109% | 96.9 | 97.8% | 114 |
| Cn1ccc2c(c1=O)C(=O)c1nccc3c1c-2nc1ccccc13 | -88.3% (active) | -46.6% (active) | 89.3 | -85.5% (active) | 40.8% | -69.2% (active) | -66% (active) | -28.9% (active) | 108 | 82.9% | -61.4% (active) | -76.7% (active) | 60.2% | -74.4% (active) | -92.9% (active) | -44.8% (active) | 95% | 91.7 | -98.4% (active) | 106 |
| COc1ccc2c(c1)[nH]c(=O)c1c3cccnc3cn21 | 9.39% (active) | 17.4% | 62.6 | 28.9% | 37% | 27.3% | -6.51% (active) | 8.85% (active) | 64.5 | 16.2% | 13.7% | 8.6% (active) | 40.5% | 32.7% | 15.6% | 22% | -33.6% (active) | 16.5 | 33.1% | 70.8 |
| Cc1ccc(-c2cc(-c3cccnc3)[nH]c(=O)c2C#N)cc1 | 110% | 108% | 112 | 109% | 105% | 99.3% | 102% | 99.9% | 108 | 112% | 103% | 107% | 85.2% | 97% | 101% | 110% | 105% | 96.9 | 96.9% | 109 |
| O=C(COc1ccc(/C=C2\Oc3ccccc3C2=O)cc1)Nc1nc2c(s1)CCCC2 | -79.7% (active) | 20.9% | 22.6 | 22.2% | -5.41% (active) | -9.96% (active) | 101% | -95.7% (active) | 104 | 98.3% | 89.7% | 30.2% | -76.6% (active) | 83% | -44.4% (active) | 12.3% | 103% | 75.6 | -57.3% (active) | 117 |
| C[C@H](NC(=O)[C@@H]1CSSC[C@@H](NC(=O)c2nc3ccccc3cc2O)C(=O)NCC(=O)N1C)c1ccccc1 | 32.2% | -30.9% (active) | 49.9 | -39.5% (active) | -27.4% (active) | 17.6% | 77.6% | 5.09% (active) | 60.9 | 0.586% (active) | 42.1% | -28.2% (active) | 80.3% | 35.4% | -7.49% (active) | 54.7% | 0.825% (active) | 16.7 | -74.5% (active) | 33.9 |
